Measurements: ChEMBL document CHEMBL4513216, “Probing the Open Global Health Chemical Diversity Library for Multistage-Active Starting Points for Next-Generation Antimalarials” (ACS Infect Dis, 2020)
Hit rate of the full screen: of about 68,000 compounds, about 2,700 (4%) showed an effect of 50% or more. The sample as a whole holds a higher share of strong results than the screen did.

Test system: Plasmodium berghei
Assay: Screen against P. berghei liver stage (PbLuc), transformed with Luciferase, at 2uM
Assay type: functional, HepG2
Conditions: tested at 2 uM

| SMILES | INHIBITION |
| --- | --- |
| O=C(O)c1c(-c2cncnc2)ncc2c1CCN(Cc1cccnc1)C2 | 11.98% |
| Cc1noc(C(C)C)c1C(=O)N1CCC(n2cccn2)CC1 | 22.57% |
| Cc1cc(NCCOCCS(C)(=O)=O)nc2ccccc12 | 53.16% |
| O=C(CN1C=Nc2ccccc2S1(=O)=O)NCc1ccccc1 | 33.61% |
| CN(C)C(C(=O)N1CCCC1)c1ccccc1F (stereo unspecified) | -12.23% |
| COc1ncc(C(=O)NCc2ccccc2)cn1 | 60.36% |
| CCc1nnsc1C(=O)NCCc1nnc2n1CCC2 | -8.74% |
| FC(F)(F)c1[nH]nc2c1CN(Cc1ccccc1)CC2 | 57.77% |
| NC(=O)CCn1cc(CNCCCc2csc(N)n2)c2ccccc21 | 37.15% |
| O=C(O)c1ccccc1-c1ccc(CNC(=O)C2CCOCC2)cc1 | 22.95% |
| COc1ccccc1C(=O)Nc1ccc(OC2CCN(C)CC2)cc1 | 56.93% |
| Fc1ccc(NCc2ncc[nH]2)cc1Br | 56.21% |
| Cc1cc(NCCS(C)(=O)=O)nc2ccccc12 | -0.6% |
| CNc1nc(C2CCCN(C(=O)C(C)(C)OC)C2)nc2c1CN(C)CC2 (stereo unspecified) | -11.02% |
| O=C(CCCOCc1ccccc1)N1CCCC1c1ccccn1 (stereo unspecified) | 28.51% |
| COc1cccc(-c2ccc3nc(C4CCN(C(C)=O)CC4)nn3c2)c1 | -3.4% |
| CCN1CC(CN(C)Cc2nc(-c3cccc(Cl)c3)oc2C)CC1=O (stereo unspecified) | 32.26% |
| CCOc1ncnc2c1CCN(C(=O)CN(C)C)CC2 | 19.49% |
| c1cnc(N2C[C@H]3CCN(Cc4ccncc4)C[C@H]3C2)nc1 | -20.87% |
| CS(=O)(=O)N[C@@H]1CN(Cc2ccccc2)C[C@@H]2CCCO[C@@H]21 | 14.39% |
| Cc1ccc(C(=O)NCC(O)CN2CCCC2=O)c(C)c1 (stereo unspecified) | -40.9% |
| COCC(=O)N1CCC(c2csc(NC(C)=O)n2)CC1 | -2.2% |

| SMILES | INHIBITION |
| --- | --- |
| CCCS(=O)(=O)N1CCCN(CCCOC)CC1 | -14.94% |
| Cc1nn(C)c(N2CCOCC2)c1CNC(C)c1ccco1 (stereo unspecified) | -39.37% |
| CCn1c(SCC(=O)N2CCOCC2)nc2cc(C)[nH]c2c1=O | 33.58% |
| Cc1noc(C)c1CC(=O)N1CCC(Nc2cccnn2)CC1 | -57.89% |
| CC1CCCCN1C(=O)c1nc2c(n1C(C)C)CCN(C)C2 (stereo unspecified) | -19.99% |
| O=C(c1ccoc1)N1CCO[C@]2(CCC[C@H]2COCc2cccnc2)C1 | 5.85% |
| Nc1nc(CN2CCN(c3nccs3)CC2)cs1 | -4.26% |
| O=C(COC[C@@]12CCC[C@@H]1CN(C1CCC1)C2)N1CCCC1 | 51.27% |
| CNC(=O)Cn1nc(C(C)C)c2cnn(C(C)(C)C)c2c1=O | -30.6% |
| CC(C)(C)C(=O)N1CCC(n2cc(C3(O)CCCC3)nn2)CC1 | -21.47% |
| O=C(NCCc1cccs1)[C@]12COC[C@H]1CN(c1ncccn1)C2 | 44% |
| CCC(=O)N1CCC2(C=C(C(=O)N(C)C)c3ccccc32)CC1 | -19.05% |
| Cn1cc(C(=O)Nc2ccc(CC(=O)NCC(F)(F)F)cc2)nn1 | 78.24% |
| N#CC1(NC(=O)COC(=O)Cc2cc(Cl)c3c(c2)OCCO3)CCCC1 | 17.14% |
| Cn1cc(-c2nnn3c2COC(CNCc2ccncc2)C3)cn1 (stereo unspecified) | -42.69% |
| O=c1c(NCCNCCO)c(N2CCN(c3ccccc3)CC2)c1=O | -11.72% |
| CNC(=O)c1n[nH]c2c1C(c1cccc3c1OC(C)(C)C3)CC(=O)N2 (stereo unspecified) | 48.21% |
| Cc1ncsc1C(=O)N(C)Cc1ccc(Br)o1 | -21.99% |
| N#CCCN(C(=O)CN1CCCC1c1ccsc1)c1ccccc1F (stereo unspecified) | 73.05% |
| Cc1cc(NC(=O)NCc2ccccn2)n(C)n1 | 29.11% |
| Cc1ccc(C(=O)N2CCC3(CCCCC3)C2)c(=O)[nH]1 | -8.54% |
| CN(CCCNC(=O)N1CCCC1c1ccsc1)c1ccccn1 (stereo unspecified) | 63.95% |

| SMILES | INHIBITION |
| --- | --- |
| Cc1nc(CN2CCc3ncnc(-c4ccsc4)c3CC2)cs1 | 8.62% |
| Cc1nn(C)c(C)c1CC(=O)N1CCCC(n2ccnc2C)C1 (stereo unspecified) | 45.83% |
| Cc1nn(C)c(C)c1C1CCCN1Cc1nc2ccccc2n1C (stereo unspecified) | 53.11% |
| COC(=O)c1cccc(S(=O)(=O)NC(=O)COC2CCCCC2)c1 | 19.64% |
| CN(C)Cc1ccc(C2CCCCN2C(=O)c2cccnn2)cc1 (stereo unspecified) | -9.15% |
| CCn1cc(CN2CCCN(C(=O)c3cccn3C)CC2)cn1 | 19.18% |
| CN(C)CCN(Cc1ccsc1)C(=O)C1=NNC(=O)CC1 | 31.51% |
| Cc1nc(CN2C[C@@H]3CN(C(=O)C4(C#N)CC4)C[C@@H]3C2=O)cs1 | 25.5% |
| CC(NC(=O)CSCC(N)=O)c1ccc(Oc2ccccc2)cc1 (stereo unspecified) | 29.97% |
| COC1CCN(C(=O)Cn2ncc(N3CCCCC3)cc2=O)C1 (stereo unspecified) | 11.69% |
| COc1ccc(C(=O)N2CCN(c3cc(CCN)nc(C)n3)CC2)cc1 | -10.41% |
| Cc1cc(CN2CCN(CC(O)c3ccc(C)c(C)c3)CC2)no1 (stereo unspecified) | -29.69% |
| Cc1cccc(CN2C(=O)CCC23CCN(Cc2cccn2C)CC3)n1 | 17.39% |
| CCn1c(Cn2cncn2)nnc1C1CCN(C2CCNCC2)CC1 | 19.49% |
| CN(CCc1cn[nH]c1)C(=O)C(c1ccc(F)cc1)N(C)C (stereo unspecified) | 38.67% |
| Cc1cc(C)c(C(=O)N2CCCC(O)(CN3CCCC3)C2)cc1C (stereo unspecified) | 79.79% |
| Cc1ccc(C(=O)Oc2cc(=O)n3cccc(C)c3n2)cc1 | -38.95% |
| Cc1cnc(N)c(C(=O)C2CCN(C(=O)C3CCC3)CC2)c1 | 61.16% |
| Cc1nc(NC(=O)N2CCCC(N(C)C)C2)nn1C (stereo unspecified) | 15.68% |
| COCCN1CCCC1Cn1nc(C)cc1C (stereo unspecified) | 17.98% |
| CC(CN1CCOCC1)NC(=O)N1CCCC1 (stereo unspecified) | 34.93% |
| O=C(c1ccc[nH]1)N1CCc2onc(COc3cccnc3)c2C1 | -39.67% |

| SMILES | INHIBITION |
| --- | --- |
| O=c1c(S(=O)(=O)N2CCCC2)cccn1Cc1ccc(F)cc1Cl | 0.78% |
| CCOCCCNC(=O)C1(C)CCC(=O)N1c1ccccc1OC (stereo unspecified) | -15.25% |
| NC(=O)C(Cc1ccccc1)NS(=O)(=O)Cc1ccccc1Cl (stereo unspecified) | -7.47% |
| Cc1ccc(-n2ncc3c2CCCC3N)cc1C (stereo unspecified) | -13.35% |
| C[C@@H]1CN(Cc2nc(C(N)=O)no2)CC[C@@]1(O)C1CCOCC1 | 26.14% |
| CCc1nc(C)c(C(=O)N(C)Cc2cnc3ccccn23)o1 | 52.81% |
| CN1CCN(C(=O)NCCc2ccc(F)cc2)[C@H]2CS(=O)(=O)C[C@H]21 | 50.59% |
| O=C(COCc1nc(-c2ccncc2)no1)N1CCCCC1 | 27.89% |
| OC1CCN(c2cnnc3ccccc23)CC1 | -1.81% |
| Cc1ccc(CN2CC[C@H]3CO[C@H](CN(C)Cc4ccco4)[C@H]3C2)s1 | 59.03% |
| CC(C)n1cnc2c(-c3cccnc3)nc(C3CCNCC3)cc21 | -17.24% |
| CNC(=O)CN1CCCC12CCN(C(=O)c1ccsc1)CC2 | 24.15% |
| O=C(CCc1ccc(-c2ccccc2)[nH]1)N1CCCC(n2ccnc2)C1 (stereo unspecified) | -13.92% |
| Cn1cnc2c1CCN(c1ccnc(-c3ccccc3)n1)C2 | 56.33% |
| Cc1ncsc1CNC(=O)N1CCN(Cc2ccccc2)C[C@H]1C | 37.41% |
| CC(=O)N1CCC(c2nc3ccc(-c4ccnn4C)cn3n2)CC1 | 25.31% |
| Cc1ccc(C(=O)N2C[C@H]3CN(Cc4csc(C)n4)C[C@H]3C2)cn1 | 5.38% |
| CNC(=O)C1(c2cnccn2)CCCN1C(=O)c1ccccn1 (stereo unspecified) | -3.55% |
| Cc1ccc(NC(=O)NCCCn2nc3ccccn3c2=O)cc1 | -17.83% |
| CC(=O)N1CCC(C(=O)c2cc(C)cnc2N)CC1 | 27.16% |
| Cc1nc(C)n(CC2CCCN(CCOc3ccc(F)cc3)C2)n1 (stereo unspecified) | -23.18% |
| CCC[C@H]1CN(S(=O)(=O)c2ccccc2)C[C@@H]1N | 24.12% |

| SMILES | INHIBITION |
| --- | --- |
| N#Cc1ccccc1CN1C[C@H]2CC[C@@H](C1)N(CC1CCC1)C2=O | -39.43% |
| O=C(Cc1ccccn1)N1CCC2(CCCN(CC3CCOCC3)C2)C1 (stereo unspecified) | -16.36% |
| COc1ccc2c(C)c(C(=O)N3CCC(NC(C)=O)C3)oc2c1 (stereo unspecified) | -41.96% |
| CCC(CO)N(Cc1ccco1)Cc1c(C)nn(C)c1Cl (stereo unspecified) | -10.67% |
| CCn1[nH]c(C)c2c(C(F)(F)C(F)(F)F)cc(=O)nc1-2 | 1.01% |
| Cc1ccc(C(C)NCc2cn(CCC(N)=O)c3ccccc23)cc1C (stereo unspecified) | 61.63% |
| COc1ccc(NC(=O)C(c2ccc(OC)cc2)N2CCOCC2)cc1 (stereo unspecified) | 27.22% |
| CNC(=O)C1CN(C(=O)Cc2ccc(OC)cc2)Cc2cn(C)nc21 (stereo unspecified) | 1.75% |
| O=C(c1cncs1)N1CCC(Cc2cnc3[nH]ccc3c2)CC1 | -11.64% |
| CC1CN(CC(=O)Nc2nncs2)CCN1Cc1nccn1C (stereo unspecified) | -11.91% |
| Cc1cc(F)ccc1S(=O)(=O)N1CCN(C)Cc2ccccc21 | 26.62% |
| COc1cccc2c1OCC(CNC(=O)Cn1ccnc1C)C2 (stereo unspecified) | 50.32% |
| O=C(c1ccc2ccccc2c1)C1CCCN(C(=O)Cn2cnnn2)C1 (stereo unspecified) | 56.38% |
| COCCn1cc(C(=O)N2CCCC2c2cccc(C)c2)ccc1=O (stereo unspecified) | 9.5% |
| COc1ccc(NC(=O)c2ccccc2NCc2ncnn2C)cc1 | -25.35% |
| Cc1ccnc(C2(C)CCCN2S(=O)(=O)c2c(C)noc2C)n1 (stereo unspecified) | 15.61% |
| Cc1ccc(CNC2(Cc3cc(-c4ccc(F)cc4)on3)COC2)o1 | 44.15% |
| COCCNc1c(-c2ccc(C)cc2)c(=O)c1=O | -21.29% |
